Source: PubChem BioAssay (NCATS)
Results filed as inconclusive are left out. The source made the active and inactive calls. Calls follow the shape of the dose curve; as a rule, active = well fitted curve in the direction sought with a large enough effect; inconclusive = small, poorly fitted or top-dose-only effect, or another doubt; inactive = no such curve, though single readings can be large; an effect the other way counts as inactive or inconclusive.

Columns and labels:
[1] = P-glycoprotein substrates identified in KB-8-5-11 adenocarcinoma cell line, qHTS therapeutic library screen (AID 1346987); also: nearly all actives have a fitted effect of over 65% in size
How it was run: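 Steps: plate 500 KB-8-5-11 cells/well in DMEM + 10% FCS (colchicine removed); pin compounds in dose-response; incubate 72 h, 37 degree C, 5% CO2; add CellTiter-Glo, 5 min; read luminescence.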

[2] = NS1 protein of Zika virus - qHTS assay to identify small molecule inhibitors in human HEK 293 cells (AID 1347053); also: nearly all actives have a fitted effect of over 55% in size
How it was run: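 Inhibition of NS1 expression was scored in HEK 293 cells given compound 1 h ahead of MR766 virus (MOI = 0.5). Following 24 h at 37 C, two anti-NS1 antibodies generated a TR-FRET signal, scaled between uninfected and infected controls.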

[3] = qHTS of pediatric cancer cell lines to identify multiple opportunities for drug repurposing: Primary screen for DAOY cells (AID 1347090); also: nearly all actives have a fitted effect of over 55% in size
How it was run: (§1)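 Eight- or eleven-point concentration series, 48 h treatment at 37 degrees C in growth media; readout CellTiter-Glo luminescence. Potency and efficacy were taken from the concentration-response curves.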

[4] = qHTS of pediatric cancer cell lines to identify multiple opportunities for drug repurposing: Primary screen for SJ-GBM2 cells (AID 1347091)
How it was run: as §1

[5] = qHTS of pediatric cancer cell lines to identify multiple opportunities for drug repurposing: Primary screen for SK-N-MC cells (AID 1347093)
How it was run: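 Metabolically active cells were quantified by ATP-dependent luminescence (CellTiter-Glo, 15 min at room temperature) following 48 h treatment. Cells had been plated at 500-1,000 per well and settled for 5 h beforehand.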

[6] = qHTS of pediatric cancer cell lines to identify multiple opportunities for drug repurposing: Primary screen for BT-37 cells (AID 1347094)
How it was run: (§2)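 Viability was measured as metabolically active cells after 48 hours of treatment, read by CellTiter-Glo luminescence. Compounds were tested at multiple final concentrations, giving concentration-response curves.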

[7] = qHTS of pediatric cancer cell lines to identify multiple opportunities for drug repurposing: Primary screen for NB-EBc1 cells (AID 1347095)
How it was run: as §2

[8] = qHTS of pediatric cancer cell lines to identify multiple opportunities for drug repurposing: Primary screen for U-2 OS cells (AID 1347096); also: nearly all actives have a fitted effect of over 50% in size
How it was run: (§3)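 Cells (500-1,000/well) in growth media were settled 5 h at 37 degrees C, then given compounds for 48 h. Viability was read as CellTiter-Glo luminescence. Primary runs used MIPE at 11 points (0.78 nM-46 µM) and NPC at 8 points (0.59 nM-46 µM); follow-ups used 11 points.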

[9] = qHTS of pediatric cancer cell lines to identify multiple opportunities for drug repurposing: Primary screen for Saos-2 cells (AID 1347097); also: nearly all actives have a fitted effect of over 40% in size
How it was run: as §2

[10] = qHTS of pediatric cancer cell lines to identify multiple opportunities for drug repurposing: Primary screen for LAN-5 cells (AID 1347100)
How it was run: as §3

[11] = qHTS of pediatric cancer cell lines to identify multiple opportunities for drug repurposing: Primary screen for BT-12 cells (AID 1347101); also: nearly all actives have a fitted effect of over 25% in size
How it was run: (§4)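 Cells (500-1,000/well) rested 5 h, then received compounds for 48 h; metabolically active cells were measured by CellTiter-Glo luminescence. Final concentrations spanned up to 46 µM (MIPE, 11-point) or 0.59 nM-46 µM (NPC, 8-point) in primary screens, 11-point in follow-ups.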

[12] = qHTS of pediatric cancer cell lines to identify multiple opportunities for drug repurposing: Primary screen for Rh18 cells (AID 1347102); also: nearly all actives have a fitted effect of over 65% in size
How it was run: as §3

[13] = qHTS of pediatric cancer cell lines to identify multiple opportunities for drug repurposing: Primary screen for A673 cells (AID 1347092); also: nearly all actives have a fitted effect of over 45% in size
How it was run: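 Cells are plated, rested 5 h, dosed by pintool, incubated 48 h, then lysed with CellTiter-Glo and read by luminescence. DMSO is the neutral control; bortezomib at 2.3 uM final is the positive control.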

[14] = qHTS of pediatric cancer cell lines to identify multiple opportunities for drug repurposing: Primary screen for SK-N-SH cells (AID 1347098); also: nearly all actives have a fitted effect of over 65% in size
How it was run: as §4

[15] = qHTS of pediatric cancer cell lines to identify multiple opportunities for drug repurposing: Primary screen for NB1643 cells (AID 1347099); also: nearly all actives have a fitted effect of over 50% in size
How it was run: as §2

[16] = qHTS of pediatric cancer cell lines to identify multiple opportunities for drug repurposing: Primary screen for TC32 cells (AID 1347089); also: nearly all actives have a fitted effect of over 60% in size
How it was run: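 Measured quantity: luminescence from CellTiter-Glo, reflecting metabolically active TC32 cells following 48 h of compound. Curves came straight from multi-point titrations, with 8 or 11 points in primary and 11 in confirmatory screening.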

Measured: Potency
Potency is read from the fitted curve at half-maximal effect.

CCn1c(=O)c2c(nc(C=Cc3ccc(OC)c(OC)c3)n2C)n(CC)c1=O
active: [5] 18.7 µM
not listed: [13] | [14] | [15] | [16]
inactive: all other assays above

Cc1cc(O)c2c(c1)C(=O)c1cccc(O)c1C2=O
not listed: [5] | [7] | [9] | [16]
inactive: all other assays above

N#CC(=Cc1ccc(O)c(O)c1)C(=O)NCc1ccccc1
inactive: [1] | [2] | [8] | [12]
active: [5] 14.8 µM | [7] 23.5 µM

C[C@H]1C[C@H]2[C@@H]3CCC4=CC(=O)C=C[C@]4(C)[C@@H]3C(=O)C[C@]2(C)[C@@]1(O)C(=O)CO
not listed: [5] | [16]
inactive: all other assays above

Cn1c(Nc2ccc(C(F)(F)F)cc2)nc2cc(Oc3ccnc(-c4ncc(C(F)(F)F)[nH]4)c3)ccc21
active: [1] 20.9 µM | [16] 16.5 µM | [3] 18.7 µM | [4] 0.662 µM | [13] 2.35 µM | [5] 0.187 µM | [6] 2.43 µM | [7] 14.8 µM | [8] 14.8 µM | [9] 2.96 µM | [14] 7.64 µM | [15] 11.8 µM | [10] 10.5 µM | [11] 8.63 µM

O=C1NCCc2[nH]c(-c3ccncc3)cc21
active: [1] 7.43 µM | [2] 9.35 µM | [3] 4.69 µM | [4] 2.35 µM | [13] 1.18 µM | [5] 4.18 µM | [6] 3.06 µM | [7] 2.09 µM | [9] 4.18 µM | [11] 2.43 µM

CCN(C(=O)c1c(O)c2c(Cl)cccc2n(C)c1=O)c1ccccc1
active: [6] 21.7 µM
not listed: [5] | [7] | [9] | [11] | [13] | [16]
inactive: all other assays above

CCN(CC)CCNC(=O)c1c(C)[nH]c(C=C2C(=O)Nc3ccc(F)cc32)c1C
active: [1] 1.21 µM | [16] 12 µM | [3] 42.9 µM | [4] 34 µM | [13] 5.4 µM | [5] 1.08 µM | [6] 17.7 µM | [7] 7.62 µM | [8] 21.5 µM | [9] 4.29 µM | [14] 22.1 µM | [15] 38.2 µM | [10] 4.29 µM | [11] 44.4 µM | [12] 17.1 µM

CCCCCCCCc1ccc(CCC(N)(CO)CO)cc1
active: [1] 23.5 µM | [2] 9.35 µM | [13] 4.69 µM | [5] 1.87 µM | [6] 21.7 µM | [9] 18.7 µM | [14] 34.1 µM | [15] 18.7 µM | [10] 26.4 µM | [11] 21.7 µM | [12] 16.6 µM

C#C[C@]1(O)CC[C@@H]2[C@@H]3CCC4=CC(=O)CC[C@@H]4[C@H]3CC[C@@]21CC
not listed: [5] | [14] | [16]
inactive: all other assays above

O=C(C=Cc1ccc(CN(CCO)CCc2c[nH]c3ccccc23)cc1)NO
active: [1] 0.59 µM | [16] 0.93 µM | [3] 0.469 µM | [4] 0.118 µM | [13] 0.235 µM | [5] 0.105 µM | [6] 0.385 µM | [8] 0.469 µM | [9] 0.372 µM | [14] 0.541 µM | [15] 0.166 µM | [10] 0.0935 µM | [11] 0.611 µM | [12] 0.105 µM

C[C@@H]1[C@H](C)CC[C@]2(C(=O)O)CC[C@]3(C)C(=CC[C@@H]4[C@@]5(C)C[C@@H](O)[C@H](O)[C@@](C)(CO)[C@H]5CC[C@]43C)[C@@H]12
not listed: [2] | [4] | [9]
inactive: all other assays above

Nc1nc(=O)n([C@H]2C[C@H](O)[C@@H](CO)O2)cc1F
active: [1] 4.18 µM | [16] 0.829 µM | [7] 3.72 µM
inactive: [3] | [4] | [8] | [9] | [14] | [15] | [12]
